Results reported in PubChem BioAssay AID1159580 (chemical genetic matrix, 2015).
Among all 5,500 compounds or so, about 2,000 (36%) were called active. Roughly 18% stayed inconclusive and do not appear here. Cut-off read from the data, not from the text of the source: active = normalized growth mostly below about 0.91 (no sharp cut-off); inconclusive = no clear call, values can overlap the other calls; inactive = mostly above about 0.92. The list shows a part of the results.

Assay: chemical genetic growth profiling, strain panel (AID 1159580);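 note: tested at 20 µM; growth read once vehicle control cultures reached saturation at 30 °C; 1 = growth at the plate median or of vehicle wells; lower values mean less growth of the strain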
Conditions: growth OD

Measured: normalized growth

O=C(CCc1ccc(O)cc1)c1c(O)cc(O)cc1O[C@@H]1O[C@H](CO)[C@@H](O)[C@H](O)[C@H]1O
inactive: S. cerevisiae deletion strains, locus YJR075W, strain HOC1, hits give low values 1.05 | S. cerevisiae deletion strains, locus YKL009W, strain mrt4, hits give low values 0.978 | S. cerevisiae deletion strains, locus YKL068W, hits give low values 1 | S. cerevisiae deletion strains, locus YKL085W, strain MDH1 (second series), hits give low values 0.988 | S. cerevisiae deletion strains, locus YKL085W, strain MDH1, hits give low values 0.988 | S. cerevisiae deletion strains, locus YKL160W, strain elf1, hits give low values 1.01 | S. cerevisiae deletion strains, locus YKR001C, strain vps1, hits give low values 1 | S. cerevisiae deletion strains, locus YKR026C, strain gcn3, hits give low values 1.01 | S. cerevisiae deletion strains, locus YKR091W, strain srl3, hits give low values 1.01 | S. cerevisiae deletion strains, locus YLL001W, strain dnm1, hits give low values 1.01 | S. cerevisiae deletion strains, locus YLL026W, hits give low values 1.02 | S. cerevisiae deletion strains, locus YLL041C, strain sdh2, hits give low values 1.01 | S. cerevisiae deletion strains, locus YLR027C, strain aat2, hits give low values 1.01 | S. cerevisiae deletion strains, locus YLR039C, strain RIC1, hits give low values 1.08 | S. cerevisiae deletion strains, locus YLR058C, strain SHM2, hits give low values 1.01 | S. cerevisiae deletion strains, locus YLR102C, strain apc9, hits give low values 1.01 | S. cerevisiae deletion strains, locus YLR113W, strain HOG1, hits give low values 0.956 | S. cerevisiae deletion strains, locus YLR221C, strain rsa3, hits give low values 1.02 | S. cerevisiae deletion strains, locus YLR258W, strain gsy2, hits give low values 1.04 | S. cerevisiae deletion strains, locus YLR262C, strain YPT6 (second series), hits give low values 1.02 | S. cerevisiae deletion strains, locus YLR262C, strain YPT6, hits give low values 1.14 | S. cerevisiae deletion strains, locus YLR268W, strain sec22, hits give low values 1 | S. cerevisiae deletion strains, locus YLR320W, strain mms22, hits give low values 1.02 | S. cerevisiae deletion strains, locus YLR330W, strain CHS5, hits give low values 1.01 | S. cerevisiae deletion strains, locus YLR342W, strain FKS1 (second series), hits give low values 1.01 | S. cerevisiae deletion strains, locus YLR342W, strain FKS1, hits give low values 1.02 | S. cerevisiae deletion strains, locus YLR357W, strain rsc2, hits give low values 1 | S. cerevisiae deletion strains, locus YLR370C, strain arc18, hits give low values 1.01 | S. cerevisiae deletion strains, locus YLR371W, strain rom2, hits give low values 0.997 | S. cerevisiae deletion strains, locus YLR384C, strain iki3, hits give low values 1.03 | S. cerevisiae deletion strains, locus YLR418C, strain cdc73, hits give low values 1.03 | S. cerevisiae deletion strains, locus YML016C, strain PPZ1, hits give low values 1.02 | S. cerevisiae deletion strains, locus YML032C, strain rad52, hits give low values 0.986 | S. cerevisiae deletion strains, locus YML120C, strain ndi1, hits give low values 1.01 | S. cerevisiae deletion strains, locus YML124C, strain tub3, hits give low values 0.993 | S. cerevisiae deletion strains, locus YMR058W, strain fet3, hits give low values 1.02 | S. cerevisiae deletion strains, locus YMR078C, strain ctf18, hits give low values 0.991 | S. cerevisiae deletion strains, locus YMR125W, strain sto1, hits give low values 1.02 | S. cerevisiae deletion strains, locus YMR129W, hits give low values 1.01 | S. cerevisiae deletion strains, locus YMR205C, strain PFK2, hits give low values 1.02 | S. cerevisiae deletion strains, locus YMR223W, strain ubp8, hits give low values 0.992 | S. cerevisiae deletion strains, locus YMR231W, strain pep5, hits give low values 1.01 | S. cerevisiae deletion strains, locus YMR263W, strain SAP30, hits give low values 1.03 | S. cerevisiae deletion strains, locus YMR307W, strain GAS1, hits give low values 1.23 | S. cerevisiae deletion strains, locus YNL067W, strain RPL9B, hits give low values 1.04 | S. cerevisiae deletion strains, locus YNL071W, strain lat1, hits give low values 1.01 | S. cerevisiae deletion strains, locus YNL153C, strain GIM3, hits give low values 1.04 | S. cerevisiae deletion strains, locus YNL183C, strain NPR1, hits give low values 0.937 | S. cerevisiae deletion strains, locus YNL209W, strain ssb2, hits give low values 1.01 | S. cerevisiae deletion strains, locus YNL233W, strain BNI4, hits give low values 1.03 | S. cerevisiae deletion strains, locus YNL248C, strain rpa49, hits give low values 1.01 | S. cerevisiae deletion strains, locus YNL250W, strain rad50, hits give low values 0.986 | S. cerevisiae deletion strains, locus YNL271C, strain bni1, hits give low values 0.992 | S. cerevisiae deletion strains, locus YNL298W, strain CLA4, hits give low values 0.998 | S. cerevisiae deletion strains, locus YNL307C, strain MCK1, hits give low values 0.991 | S. cerevisiae deletion strains, locus YNL322C, strain KRE1 (second series), hits give low values 1.02 | S. cerevisiae deletion strains, locus YNL322C, strain KRE1, hits give low values 1.02 | S. cerevisiae deletion strains, locus YNR049C, strain mso1, hits give low values 1.02 | S. cerevisiae deletion strains, locus YNR052C, strain pop2, hits give low values 0.982 | S. cerevisiae deletion strains, locus YOL012C, strain htz1 0.98 | S. cerevisiae deletion strains, locus YOL147C, strain pex11, hits give low values 0.996 | S. cerevisiae deletion strains, locus YOR001W, strain rrp6, hits give low values 1.04 | S. cerevisiae deletion strains, locus YOR061W, strain CKA2, hits give low values 1.02 | S. cerevisiae deletion strains, locus YOR069W, strain VPS5, hits give low values 1.01 | S. cerevisiae deletion strains, locus YOR070C, strain gyp1, hits give low values 1 | S. cerevisiae deletion strains, locus YOR080W, strain dia2, hits give low values 1.03 | S. cerevisiae deletion strains, locus YOR083W, strain WHI5, hits give low values 1.01 | S. cerevisiae deletion strains, locus YOR106W, strain vam3, hits give low values 1.01 | S. cerevisiae deletion strains, locus YOR136W, strain idh2, hits give low values 0.994 | S. cerevisiae deletion strains, locus YOR144C, strain elg1, hits give low values 1 | S. cerevisiae deletion strains, locus YOR184W, strain ser1, hits give low values 1.03 | S. cerevisiae deletion strains, locus YOR231W, strain MKK1, hits give low values 0.993 | S. cerevisiae deletion strains, locus YOR265W, strain rbl2, hits give low values 1.01 | S. cerevisiae deletion strains, locus YOR270C, strain vph1, hits give low values 1.03 | S. cerevisiae deletion strains, locus YOR290C, strain snf2, hits give low values 0.988 | S. cerevisiae deletion strains, locus YOR316C, strain cot1, hits give low values 1.02 | S. cerevisiae deletion strains, locus YPL051W, strain arl3, hits give low values 1.01 | S. cerevisiae deletion strains, locus YPL078C, strain atp4, hits give low values 1.02 | S. cerevisiae deletion strains, locus YPL106C, strain sse1, hits give low values 1.02 | S. cerevisiae deletion strains, locus YPL240C, strain hsp82, hits give low values 1.01 | S. cerevisiae deletion strains, locus YPL241C, strain CIN2, hits give low values 1.02 | S. cerevisiae deletion strains, locus YPL256C, strain CLN2, hits give low values 0.966 | S. cerevisiae deletion strains, locus YPR119W, strain clb2, hits give low values 0.992 | S. cerevisiae deletion strains, locus YPR141C, strain kar3, hits give low values 0.987 | S. cerevisiae deletion strains, locus YPR163C, strain tif3, hits give low values 0.993 | S. cerevisiae deletion strains, locus YPR167C, strain met16, hits give low values 1.01 | S. cerevisiae deletion strains, strain wtn01, hits give low values 1 | S. cerevisiae strains, strain wild type, hits give low values 1.02
